# From PubChem BioAssay
# TDP-43 yeast inh – rescues yeast growth from TDP-43 toxicity | TDP-43 expressing yeast growth rescue, BacTiter-Glo, 24 h | Potency, µM (titrated, usually from 46.1 µM), actives largely listed as activators | actives 1.8% (n = 410,000); note: nearly all actives have a fitted effect of over 50% in size
#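 Yeast cells expressing TDP-43 under galactose induction are exposed to compounds for 24 hr at 30 deg C. BacTiter-Glo luminescence measures growth, so protective compounds score as activators.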
# aSyn yeast inh – inhibitors of alpha-synuclein toxicity in yeast | Yeast expressing alpha-synuclein, growth rescue, BacTiter-Glo, 24 h | Potency, µM (series often up to 46.1 µM), most hits filed as activators | actives 0.14% (n = 370,000) | AID 652106; note: nearly all actives have a fitted effect of over 65% in size
#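 Galactose-induced alpha-syn yeast (OD600=0.02, raffinose-pregrown) + pinned cpd, 24 hr, 30 deg C; growth by BacTiter-Glo luminescence. Growth restoration scores as activation.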
# FUS yeast rescue – suppressors of FUS proteinopathy in yeast; S. cerevisiae FUS-expressing, growth rescue, OD600, 24 h; Potency, µM (doses to about 76.6 µM), usual class: activators; actives 0.24% (n = 390,000); note: nearly all actives have a fitted effect of over 55% in size
#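 Quantitative HTS measuring growth restoration of FUS-toxic yeast. Galactose-induced cells (OD 0.005) were exposed 24hr at 30C to compounds at several concentrations, then absorbance at 600 nm was recorded.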
# Mito fusion act – mitochondrial division inhibition or fusion activation. Potency, µM (highest dose often 46.1 µM), hits mostly activators. AID 485298. actives 0.23% (n = 320,000). S. cerevisiae fusion-defective mutant growth rescue, CellTiterGlo 48 h; note: nearly all actives have a fitted effect of over 45% in size
#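 Read-out: ATP-based luminescence (CellTiterGlo, 10 min ambient) reporting growth of fusion-defective ts yeast after 48 hours at 37C on glycerol/ethanol YPEG medium in the presence of compound.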
# Abeta yeast res – A-beta toxicity reversal in yeast; yeast expressing A-beta42, growth rescue, OD600, 48 h; response scale: 0% DMSO, 100% iron-clioquinol control; Potency, µM (doses to about 46.1 µM), hits mostly activators; actives 0.063% (n = 410,000); AID 1347071; note: nearly all actives have a fitted effect of over 55% in size
#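 Yeast growth medium received pinned compounds, then yeast cells expressing toxic A-beta were added; plates incubated at 30 C for 48 hr. Growth read as absorbance at 600 nm, normalized to DMSO and equimolar FeCl3 plus clioquinol controls.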
# A number is an active result; n = inactive; u = inconclusive; x = no result shown; [ ] = remark or other dose. Rows were chosen to be rich in hits. Some 2.2% of all compounds tested hit in one or more screens of this group. Calls come from the whole dose curve; as a rule, active = well fitted curve in the direction sought with a large enough effect; inconclusive = small, poorly fitted or top-dose-only effect, or another doubt; inactive = no such curve, though single readings can be large; an effect the other way counts as inactive or inconclusive.
SMILES,TDP-43 yeast inh,aSyn yeast inh,FUS yeast rescue,Mito fusion act,Abeta yeast res
CN(C)c1ccc(/C=C/c2ccnc3ccc(O)cc23)cc1,x,n,x,x,x
S=C(NCc1ccccn1)Nc1ccc(Br)cc1Cl,13µM,n,n,n,u
O=C(CSc1nccn1C1CCCC1)Nc1ccc(C(F)(F)F)cc1,n,x,n,x,n
O=C1CC(c2ccc3c(c2)OCCO3)Oc2ccccc21 (stereo not given),14µM,n,n,n,n
O=C(NCCc1cccc(F)c1)c1cc2ccccn2n1,x,x,n,x,x
CN=c1scc(C)n1/N=C/c1cc(Br)c(O)c(OC)c1,11µM,n,n,n,n
CC(NC(=O)c1ccc2c(c1)sc1nc(-c3ccc(F)cc3)cn12)C12CC3CC(CC(C3)C1)C2 (stereo not given),n,x,n,x,n
O=C(Nc1ccc(Cl)cc1Cl)c1cnn2c1NC(=C1CC1)C=C2C(F)F,x,n,x,x,x
COc1cc(C2C(C(=O)Nc3ccccc3C)=C(C)Nc3nc(SCc4cc(C)ccc4C)nn32)ccc1O (stereo not given),u,n,n,x,n
Cc1ccc2c(c1)[C@H]1[C@H](CO2)[C@H](c2ccccc2)[C@]2(C)C(=O)N(Cc3ccc(Cl)cc3)CC(=O)N12,n,n,u,n,u
Cc1cccc(C(=O)O/N=C(\N)c2ccc(Cl)cc2)c1,10µM,n,n,n,n
C=CCc1c(C)nc2nc(SCC(=O)Nc3ccc(C)c(C)c3)nn2c1C,n,x,n,x,n
Cc1c(-c2nnc(SCC(=O)Nc3ccccc3F)o2)nnn1-c1ccc(F)cc1,n,x,n,x,n
CC(=O)c1sc2nc(C)c3c(c2c1N)CCCC3,13µM,18µM,n,n,n
Cc1nc2ccc(NC(=O)COc3ccccc3)cc2s1,u,n,n,n,n
COc1ccc(C(C)(O)c2nc(-c3ccc(F)c(Cl)c3)cs2)cc1 (stereo not given),17.8µM,n,n,x,u
O/N=C\c1ccc(-c2ccccc2)o1,8.9µM,n,x,n,n
Cc1ccc(Cc2c(-c3ccc(Br)cc3)nc3ccc(Cl)cn23)cc1,n,n,n,x,n
Cc1ccccc1-c1cc2nc(NCc3ccncc3)n(C)c(=O)c2s1,n,n,n,x,n
O=C(CSc1c(Cl)cccc1Cl)N1CCC(c2nc3ccccc3s2)CC1,n,u,n,n,n
CC(=O)c1cccc(Nc2c3c(nc4nc(-c5cccs5)nn24)CCCC3)c1,n,x,n,x,n
O=C1C2=C(NC(=S)NC2c2ccc(Cl)cc2)NC(c2ccc(Cl)cc2)N1c1ccc(Cl)cc1 (stereo not given),u,n,28.2µM,n,n
Cc1ccc(Nc2nc3nonc3nc2Nc2cccc(C(F)(F)F)c2)cc1Cl,n,x,n,x,n
COc1cc(NC(=O)c2csc(N)n2)cc(C(=O)Nc2cccc(C(F)(F)F)c2)c1,32µM,n,u,n,n
CN(C)c1ccc(/C=C/c2ccc3cc(F)ccc3n2)cc1,x,n,x,x,x
SMILES,TDP-43 yeast inh,aSyn yeast inh,FUS yeast rescue,Mito fusion act,Abeta yeast res
C=CCc1c(C)nc2nc(SCC(=O)Nc3cccc(Cl)c3)nn2c1C,32µM,x,n,x,n
COc1ccc(C(=O)NC(=S)NNC(=O)Cc2cccs2)cc1,10µM,10µM,n,n,8.9µM
CCN(CC)CCNC(=O)C1CCN(C(=O)c2cnn(-c3ccccc3)c2-n2cccc2)CC1,n,x,n,x,n
Fc1ccc(Br)cc1C1C=C(c2cccnc2)Nc2ncnn21 (stereo not given),25µM,n,n,n,n
COc1ccc([C@H]2CC(=O)C=C(c3cc(F)ccc3F)C2)cc1OC,22µM,n,n,u,n
Oc1ccc(-c2csc(Nc3ccccn3)n2)cc1,u,n,n,n,n
CCN(CC)CCNC(=O)c1ccc2c(=O)n3nc(Nc4cccc(Cl)c4C)sc3nc2c1,n,x,n,x,n
O=[N+]([O-])c1cccnc1N1CCC(c2cc(-c3ccc(Cl)cc3Cl)n[nH]2)CC1,u,u,25.1µM,n,u
Cc1ccc(C)n1C(CC(=O)O)c1ccc(C#N)cc1 (stereo not given),n,n,32µM,n,n
C=CCSc1nnc(-c2sc(-c3ccccc3)nc2C)n1C,15.8µM,x,n,n,n
